An excerpt weighted towards active compounds, which were near 27% of everything screened.
sEH act = soluble epoxide hydrolase activators, primary screen, biochemical, human sEH | purified human sEH enzymatic activity, activator screen | AID 717, 2007 | hit rate 0.04% among 91,000 | activation, % at 2 µM | Bifunctional epoxide hydrolase 2 (Homo sapiens), P34913; in the data active means activation above about 37%
Target sequence (P34913 whole entry, looked up): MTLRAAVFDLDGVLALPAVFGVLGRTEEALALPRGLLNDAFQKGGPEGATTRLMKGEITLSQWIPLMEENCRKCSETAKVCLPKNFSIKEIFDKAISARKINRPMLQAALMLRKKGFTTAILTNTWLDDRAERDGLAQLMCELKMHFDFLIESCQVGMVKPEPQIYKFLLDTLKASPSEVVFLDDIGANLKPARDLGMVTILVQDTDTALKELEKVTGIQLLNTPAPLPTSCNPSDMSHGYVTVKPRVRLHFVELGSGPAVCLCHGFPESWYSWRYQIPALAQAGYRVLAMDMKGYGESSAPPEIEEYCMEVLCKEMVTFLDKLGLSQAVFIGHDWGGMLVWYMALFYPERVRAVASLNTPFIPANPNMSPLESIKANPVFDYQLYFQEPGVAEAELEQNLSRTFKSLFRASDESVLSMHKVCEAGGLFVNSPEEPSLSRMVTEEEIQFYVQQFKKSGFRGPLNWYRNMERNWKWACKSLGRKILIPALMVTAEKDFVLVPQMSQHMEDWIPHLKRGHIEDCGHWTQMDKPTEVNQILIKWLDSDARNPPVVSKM
CYP2C9 act = human CYP2C9 activators, primary screen, biochemical, luminescence; Cytochrome P450 2C9 (Homo sapiens), P11712; recombinant CYP2C9, luciferin-H conversion; hits give high values; factor 1 = untreated enzyme, 0 = blocked; activation factor at 5 µM; hit rate 1.4% among 96,000; AID 1024, 2008;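 active means activation factor of 2 or more for CYP2C9 at a 5 µM dose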;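 further: 0 = sulfaphenazole-blocked wells and 1 = vehicle-only wells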
CYP2C9 inhib = blockers of cytochrome P450 2C9 activity – biochemical, luminescence, ADME assay, primary screen. CYP2C9 Supersomes, luciferin-H conversion. inhibition, % at 5 µM. hit rate 20% among 96,000;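 active means blocking of liver enzyme CYP2C9 beyond about 50% at 5 µM, limit read from the data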
sEH inhibitor = soluble epoxide hydrolase inhibitors, primary screen, biochemical, human sEH; recombinant human sEH enzymatic activity assay; inhibition, % at 2 µM; hit rate 0.34% among 91,000; in the data active means inhibition above about 80%
CYP2C19 act = human CYP2C19 activators, primary screen, biochemical, luminescence | AID 1025, 2008 | 96,000 tested, under 10 active | activation factor at 5 µM | Cytochrome P450 2C19 (Homo sapiens), P33261 | recombinant CYP2C19, luciferin-H EGE luminescence; hits give high values; 0 = fully inhibited enzyme, 1 = untreated enzyme;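 active means activation factor of at least 2 at 5 µM in the primary screen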;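 further: 0 = wells with 2.5 mM tranylcypromine and 1 = vehicle-only wells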
CYP2C19 inh = blockers of cytochrome P450 2C19 activity – biochemical, luminescence, ADME assay, primary screen | hit rate 21% among 96,000 | inhibition, % at 5 µM | P33261 | AID 778, 2007 | CYP2C19 Supersomes, luciferin-H EGE luminescence, 30 min;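 active means CYP2C19 inhibition above a set limit at 5 µM in the primary screen, cut at about 50% in these data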;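 further: plate controls were negative control wells for no effect and 2.5 mM tranylcypromine positive control for full effect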
An asterisk follows results filed as active; · = not tested or not shown.

SMILES	sEH act	CYP2C9 act	CYP2C9 inhib	sEH inhibitor	CYP2C19 act	CYP2C19 inh
Cc1cc2oc3c(c(=O)c2cc1C)C(c1cccc(Br)c1)N(Cc1ccco1)C3=O (centres undefined)	-1	0	95*	4	0	98*
CCOC(=O)c1ccccc1NS(=O)(=O)c1ccccc1F	3	2.9*	-191	-4	0.1	89*
Cc1ccccc1CN1CCN(CC2CC3C=CC2C3)CC1 (centres undefined)	10	0.9	13	-9	0.4	61*
COc1ccc(OC)c(NC(=S)NCCC(c2ccccc2)c2ccccc2)c1	-28	·	·	25	·	·
CN1C(=S)SC(C)(C)C1NO (centres undefined)	10	1.2	-15	-12	1.1	-10
CC(=O)NC1(c2cccc(F)c2)CCN(C(=O)Nc2ccc(C#N)cc2)CC1	-8	1	4	10	1.1	-9
O=C(NC1CCCCC1)C1CCCN1S(=O)(=O)c1cccc2nsnc12 (centres undefined)	-8	0.5	54*	7	0.6	41
COc1ccc(CC(=O)Nc2cccc(C(=O)O)c2C)cc1	-5	1.2	-16	4	1	0
COc1ccccc1CNC(=O)C(C)NS(=O)(=O)c1ccc(C)cc1 (centres undefined)	-5	2.1*	-108	8	0.8	20
COc1ccc(CC(=O)OCC(=O)Nc2c(C)n(C)n(-c3ccccc3)c2=O)cc1	·	1.2	-18	·	1.2	-23
Cc1ccc(C(=O)NC(=S)Nc2ccc(S(=O)(=O)N3CCN(C)CC3)cc2)cc1	-13	0.7	26	14	0.8	18
Cc1ccc(C)c(C(=O)NC2CC(C)(C)NC(C)(C)C2)c1	2	1	3	-2	0.5	54*
CCOC(=O)C1=C(N)Oc2c(c(=O)[nH]c3ccccc23)C1c1ccccc1 (centres undefined)	4	0.3	74*	-5	1	2
CC1CN(C(=O)Nc2ccc3c(c2)OCO3)CC(C)O1 (centres undefined)	-7	1	-5	8	0.8	19
Cc1cc(N2CCN(C/C=C/c3ccccc3)CC2)n2ncnc2n1	·	0.5	52*	·	0.8	21
COc1ccc(N(CC(=O)Nc2ccccc2C(=O)NCCc2ccccc2)S(C)(=O)=O)cc1OC	20	0	99*	-17	0.2	82*
O=C(CCS(=O)(=O)Cc1ccccc1)N1CCc2ccccc2C1	1	1.2	-24	-4	1	1
CSc1cccc(NC(=O)C(C)Sc2ccc(C)cc2)c1 (centres undefined)	-1	0.3	67*	3	0.3	70*
O=C(NCc1ccco1)c1cc(-c2cccnc2)nc2ccccc12	·	0.3	70*	·	0.6	39
CCOc1cc2[nH]c(=S)n(CC3CCCN3CC)c(=O)c2cc1OCC (centres undefined)	·	1.1	-6	·	1.1	-12
O=C(COc1ccc(Cl)cc1)Nc1nc(-c2ccc(S(=O)(=O)N3CCOCC3)cc2)cs1	-6	0.1	92*	6	0.4	58*
CN1C(=O)c2ccccc2N(C)C1c1cccs1 (centres undefined)	-10	1	2	11	0.9	9
COc1ccc(N2C3=[N+](CC2(C)O)c2ccccc2CC3)cc1 (centres undefined)	6	0.9	15	-7	0.8	21
CC1(C)Cc2ccccc2-c2nnc(SCC(=O)Nc3nc4ccccc4s3)n21	6	0.9	7	-7	0.9	9
Cc1ccc2[nH]cc(C(=O)CN3CCN(c4ccccc4F)CC3)c2c1	7	0.8	18	-6	0.8	21
SMILES	sEH act	CYP2C9 act	CYP2C9 inhib	sEH inhibitor	CYP2C19 act	CYP2C19 inh
Cc1noc(C)c1C(=O)Nc1nnc(-c2ccccc2)s1	8	0.8	24	-5	1	4
COc1ccc(N2CCN(C(=O)c3cn(C4CCCC4)c(=O)c4c3c3ccccc3n4C)CC2)cc1	0	0.1	90*	1	0.2	77*
COc1ccc(N(C)S(=O)(=O)c2cccc(C(=O)Nc3ccc(-n4cnnn4)cc3)c2)cc1	·	0.2	85*	·	0.3	70*
Cc1ccc2c(c1)N(CC(=O)NCc1cccnc1)C(=O)CO2	-2	·	·	5	·	·
COC(=O)c1cccc(NC(=O)CSc2nnc(COc3ccc(C#N)cc3)n2-c2ccccc2)c1	-18	0.3	69*	18	0.6	39
O=C(CN1CCN(CCO)CC1)Nc1ccccc1	0	·	·	1	·	·
Cc1ccc(NC(=O)C2CCN(S(=O)(=O)c3cnc[nH]3)CC2)nc1	·	0.7	32	·	0.9	7
O=S(=O)(c1ccc2oc3ccccc3c2c1)N1CCCC1	2	·	·	-2	·	·
CC(=O)c1c(C)nn(C(C)CC(=O)O)c1C (centres undefined)	2	·	·	3	·	·
O=C(OCc1c(Cl)cccc1Cl)c1cccnc1Cl	3	1.8	-78	-2	0.5	52*
CO/N=C(/CNC(=O)c1ccc(F)cc1)c1ccc(Cl)cc1	-1	0.4	64*	3	0.1	86*
O=C(O)COc1ccc(Cl)cc1CO	-5	1.1	-9	4	1.2	-21
COC(=O)c1c(-c2cccc3ccccc23)csc1NC(=O)Cc1ccc(OC)c(OC)c1	3	0.1	87*	-2	0.4	62*
O=C(COCc1nc2ccccc2c(=O)[nH]1)NC1CCCC1	-4	0.8	19	4	0.6	38
CC(Sc1nc2ccccc2o1)C(=O)O (centres undefined)	·	0.9	15	·	0.9	12
COc1ccc(NC(=O)CCC2COc3ccccc3O2)c(OC)c1 (centres undefined)	7	0.7	26	-6	0.2	83*
COC(=O)N1CC(=O)N(OC)C1c1ccc(Cl)cc1Cl (centres undefined)	-2	1.1	-7	1	0.1	87*
COc1ccc(N2CCN(C(=O)CSc3nnc4c5cc(C)ccc5n(C)c4n3)CC2)cc1	·	0.4	56*	·	0.2	81*
Cn1c(SCC(=O)Nc2nccs2)nnc1-c1ccncc1	·	0.7	32	·	0.6	40
CN(Cc1nc2ccccc2c(=O)[nH]1)CC(O)COCc1ccco1 (centres undefined)	5	1.1	-8	-4	1	3
CC(C)COc1ccc(C(=O)Nc2scc(-c3ccc(Cl)cc3Cl)c2C(N)=O)cc1	-2	0.3	67*	2	0.7	30
CCOC(=O)C1=C(O)/C(=C/c2cn(CC(=O)NCC3CCCO3)c3ccccc23)SC1=Nc1ccc(C)cc1 (centres undefined)	4	·	·	-1	·	·
COc1ccc(CNC(=O)CSc2nnnn2-c2ccccc2)cc1	·	0.3	73*	·	0.1	89*
